Test results reported in PubChem BioAssay AID748 (Sanford-Burnham Center for Chemical Genomics, 2007).
Screen size: about 96,000 compounds; about 100 (0.1%) were called active. The sample holds actives, similar compounds and a random draw of the others, so the mix is not that of the screen.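 The calls were made as follows: active = displacement above 50% at 20 µM plus a fluorescence interference ratio under 1.5; inactive = the rest.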 Potency and affinity values are given separately.

Target: Bcl-2-like protein 10 (Homo sapiens) (UniProt Q9HD36)
Assay: displacers of TR3 peptide from Bcl-B, primary screen, selectivity assay for Bfl-1 inhibitor project, biochemical, fluorescence polarization, FITC-TR3 peptide (AID 748);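 also: plate controls were wells without compound for no effect and wells lacking Bcl-B protein for full effect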
Conditions: FP displacement of FITC-TR3 peptide from Bcl-B; at 20 µM; hits give high values

displacement, inactive:
CCCCNC(=O)C1C2C=CC3(CN(Cc4ccc(C)cc4)C(=O)C13)O2 (configuration not stated) 2.1%
Nc1csnc1C(=O)O 1.9%
NC(=O)NC(CC(=O)OCC(=O)NC(=O)NCc1ccco1)c1ccc(Cl)cc1 (configuration not stated) 0.6%
CC(C)OC(=O)C(NC(=O)c1ccccc1)=C1CCCCC1 -12.9%
O=C(O)Cn1nc2ccccc2n1 3.4%
Cc1ccc(O)c(C(=O)c2cnn(-c3ccccc3)c2)c1 -8.5%
C/C(N)=C(/C#N)C(=O)CSc1nnc(Nc2ccccc2C)s1 4.3%
Cc1cc(NC(=O)COC(=O)C2CCN(S(=O)(=O)c3cccc(Cl)c3Cl)CC2)no1 1.9%
O=C(Nc1ccc(N2CCCCC2)cc1)c1ccccc1 -3.3%
CC1(C)OC(=O)C(=CNc2ccccc2F)C(=O)O1 5.4%
COc1ccc(C2C(=O)N(C3CCCCC3)CC(=O)N2Cc2ccco2)cc1 (configuration not stated) -8.2%
CCOc1ccc(N2C(=O)CC(N3CCN(C4CCc5ccccc5C4)CC3)C2=O)cc1 (configuration not stated) 5.4%
COc1ccc2c(c1)c(=O)oc1cc(OCC(=O)NC3CC3)ccc12 -27.3%
O=C(O)CCCNc1cc(N2CCC3(CC2)OCCO3)c2noc3c2c1C(=O)c1ccccc1-3 33.8%
CC(=O)c1ccc2c(c1)C1C=CCC1C(c1ccncc1)N2 (configuration not stated) -8.3%
CCn1c(SCC(=O)c2ccc(O)c(O)c2)nnc1-c1ccc(C)cc1 33%
Cc1nc(=S)n(-c2ccccc2)[nH]1 -1.7%
CCOC(=O)c1cccc(NC(=O)CSc2nc(N)cc(N)n2)c1 -1.6%
COc1ccc(CNC(=O)c2noc3c2CCCC3)cc1 -8.9%
CCCn1c(=O)c2ccccc2n2c(SCC(=O)c3ccc(F)cc3)nnc12 -0.8%
O=C(N1CCOCC1)N1CCN(c2nc(-c3ccccc3)cs2)CC1 -0.8%
CN=CC1=C(O)c2ccccc2C1=O -13.3%
COC(=O)c1cccc(NC(=O)COC(=O)CSc2nc(C)cc(C)n2)c1 -13.3%
COc1ccc(C(=O)OCC(=O)c2ccc(C3CCCCC3)cc2)cc1 0.1%
CSc1nc(NCc2ccco2)c2c3c(sc2n1)CN(C)CC3 0.3%
Cc1ccc(S(=O)(=O)NCCC(=O)NC2CCCC2)cc1 2%
Cc1ccc(S(=O)(=O)Cc2ccc(C(=O)N3CCCCCC3)o2)cc1 21.6%
O=C(Nc1ccc(N2CCOCC2)cc1)c1ccc2nc(-c3ccco3)c(-c3ccco3)nc2c1 0%
CC(=O)c1ccc(N2CCN(c3ncc(C(F)(F)F)cc3Cl)CC2)cc1 -8.1%
O=C(CNC(=O)c1ccco1)OCc1cccc(Cl)c1 -8.6%
Cc1ccc(S(=O)(=O)Cc2ccc(C(=O)N3CCCC3)o2)cc1 -6.7%
COC(=O)c1ccccc1NC(=O)c1noc2c1CC(C(C)(C)C)CC2 (configuration not stated) -0.1%
NC(=S)N/N=C/c1ccc(-c2cccc([N+](=O)[O-])c2)o1 -3.1%
CN1CCN(c2ccc(NC(=O)Cc3ccccc3)cc2)CC1 -5.5%
Cc1cc(S(=O)(=O)Nc2ccccc2C(=O)O)ccc1Cl -4.3%
Cc1cccc(NC(=O)CSc2nnc(-c3ccco3)o2)c1C 7.2%
Cc1ccc(NC(=O)CN2CC(C)SC2=NC2CCCCC2)cc1 (configuration not stated) -0.9%
O=C(COC(=O)C12CC3CC(CC(C3)C1)C2)Nc1ncc(Cl)cc1Cl 31.8%
CCC(=O)Nc1ccc2nc(SCC(=O)N3CCCC3)sc2c1 5.1%
O=C(CSc1ccccc1Cl)c1ccco1 3.7%
CCN1CCN(c2cc(C)c3cc(NC(=O)c4cccnc4Cl)ccc3n2)CC1 25.4%
Cc1cccc(C)c1NC(=O)CNc1ccccc1 0.2%
Cc1c(C(=O)OCC2CCCO2)[nH]c2c1C(=O)CC(c1ccc(N(C)C)cc1)C2 (configuration not stated) -1.6%
CCc1nnc(NC(=O)C(=O)NCCOC(=O)c2ccccc2Cl)s1 -14.4%
Cc1cc(C(=O)NCCC2=CCCCC2)no1 -6.6%
Cc1ccc(S(=O)(=O)N2CCCN(S(=O)(=O)c3ccc(C)c(C)c3)CC2)cc1C -11.3%
CCN(CC)c1ccc(C(=O)OCc2cc(=O)oc3cc(O)ccc23)cc1 0%
CCOC(=O)CCc1c(C)nc2cc(-c3ccccc3OC)[nH]n2c1=O 4%
Cc1ccccc1C(=O)/C=C1/c2ccccc2CC(C)(C)N1C 4.3%
COc1ccc(C(CNC(=O)c2ccc(S(=O)(=O)N3CCOCC3)cc2)N2CCCCC2)cc1 (configuration not stated) 0.7%
CCc1cn(S(=O)(=O)c2ccccc2OC)nc1N -3.2%
CSc1ccc(S(=O)(=O)Nc2ccc3c4c(cccc24)CC3)cc1 0.8%
